The record followed here is the supplement of paper PMC12645437, “Orthogonal IMiD-Degron Pairs Induce Selective Protein Degradation in Cells” (ACS Chemical Biology, 2025).

The assay concerns the target T1, CRBN, Q96SW2.
T1 chain: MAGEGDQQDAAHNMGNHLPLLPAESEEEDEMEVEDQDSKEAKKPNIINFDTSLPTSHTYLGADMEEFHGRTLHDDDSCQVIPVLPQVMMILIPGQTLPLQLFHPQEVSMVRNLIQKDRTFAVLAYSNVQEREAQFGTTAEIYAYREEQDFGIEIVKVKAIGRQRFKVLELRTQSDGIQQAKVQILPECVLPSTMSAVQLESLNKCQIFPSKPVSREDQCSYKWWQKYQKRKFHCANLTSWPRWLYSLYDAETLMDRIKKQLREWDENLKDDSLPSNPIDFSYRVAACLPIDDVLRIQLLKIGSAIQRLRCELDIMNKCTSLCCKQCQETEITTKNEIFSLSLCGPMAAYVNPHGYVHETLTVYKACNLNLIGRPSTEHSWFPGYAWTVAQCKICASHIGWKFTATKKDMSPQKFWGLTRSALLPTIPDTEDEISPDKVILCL
As to the kind of experiment: log2 fold change of degron read counts, EGFP-low vs EGFP+ sorted cells (limma voom), compound-induced degradation; higher = more compound-induced degradation of the degron-EGFP fusion; degrons are variants of IKZF1/3 zinc finger 2; compound dose not given here. The note with it: Jurkat, 18 h. As to the method: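 Pooled library of 8380 IKZF3 ZF2 degron mutants (positions 146-167 varied within the IKZF3 130-189 degron; only the varied core is printed, flanks not printed) fused to EGFP with IRES-mCherry, lentivirally expressed in Jurkat cells. mCherry+ cells were treated with one IMiD compound for 18 h (dose not stated) and FACS-sorted into EGFP-low and EGFP+ populations. Degron sequences were counted by NGS, and log2FC (EGFP-low vs EGFP+) was estimated by limma voom over 3 biological replicates.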

The mark [1] stands for this setting: compound: compound 19 (5-tert-butyl-thalidomide).
Where [2] appears, read: compound: compound 22 (5-morpholino-thalidomide).
Setting [3] is: compound: compound 33 (diphenyl IMiD analogue).

Over roughly 8,300 sequences, “log2 fold change of degron read counts, EGFP-low vs EGFP+ sorted cells (limma voom), compound-induced degradation” has its median near -1.1; the highest 2% begin near 3.2. This excerpt belongs to a sample that is enriched for the highest values.
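Note: pooled lentiviral library of zinc finger degron-EGFP fusions in mCherry-positive Jurkat cells, FACS-sorted after compound exposure, with degron abundance counted by next-generation sequencing.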

B1: 46F_47E_49N_50V_52G_53A_54C_55F_67L_, Q9UKT9 (peptide)
chain: FECNVCGACFTQKGNLLRHIKL
On to B1, for which the “log2 fold change of degron read counts” value reads like this: under setting [1], -1.77; under setting [2], -2.3; under setting [3], 0.438; (compound: thalidomide) 0.297.

B2: 46F_47N_49E_50I_52G_53A_54I_55F_67L_, Q9UKT9 (peptide)
chain: FNCEICGAIFTQKGNLLRHIKL
Consider B2, for which the “log2 fold change of degron read counts” value is 0.366 under setting [1], -0.376 under setting [2], -0.467 under setting [3] and -0.484 (compound: thalidomide).

B3: 46F_47Y_49E_50I_52G_53A_54I_55F_67L_, Q9UKT9 (peptide)
chain: FYCEICGAIFTQKGNLLRHIKL
For the sequence B3, the “log2 fold change of degron read counts” value is, setting by setting: under setting [1], 3.43; under setting [2], 3.53; under setting [3], 2.4; (compound: thalidomide) 0.401.

B4: 46F_47W_49E_50I_52G_53A_54I_55F_67L_, Q9UKT9 (peptide)
chain: FWCEICGAIFTQKGNLLRHIKL
On to B4, for which the “log2 fold change of degron read counts” value came to 3.17 under setting [1], 3.55 under setting [2], 2.41 under setting [3] and 0.519 (compound: thalidomide).

B5: 46F_47F_49E_50I_52G_53A_54I_55F_67L_, Q9UKT9 (peptide)
chain: FFCEICGAIFTQKGNLLRHIKL
For the sequence B5, the “log2 fold change of degron read counts” value by setting is: under setting [1], 3.4; under setting [2], 3.61; under setting [3], 1.62; (compound: thalidomide) 0.938.

B6: 46F_47I_49E_50I_52G_53A_54I_55F_67L_, Q9UKT9 (peptide)
chain: FICEICGAIFTQKGNLLRHIKL
For the sequence B6, the “log2 fold change of degron read counts” value is, setting by setting: under setting [1], -0.706; under setting [2], 0.427; under setting [3], 2.23; (compound: thalidomide) 1.71.

B7: 46F_47G_49E_50I_52G_53A_54I_55F_67L_, Q9UKT9 (peptide)
chain: FGCEICGAIFTQKGNLLRHIKL
In the case of B7, the “log2 fold change of degron read counts” value reads like this: under setting [1], 2.93; under setting [2], 2.72; under setting [3], 1.73; (compound: thalidomide) 0.804.

B8: 46F_47R_49E_50I_52G_53A_54I_55F_67L_, Q9UKT9 (peptide)
chain: FRCEICGAIFTQKGNLLRHIKL
With B8, the “log2 fold change of degron read counts” value under setting [1] is -1.64, the “log2 fold change of degron read counts” value under setting [2] was -0.637, the “log2 fold change of degron read counts” value under setting [3] turned out to be 1.17 and the “log2 fold change of degron read counts” value (compound: thalidomide) worked out at 1.56.

B9: 46F_47S_49E_50I_52G_53A_54I_55F_67L_, Q9UKT9 (peptide)
chain: FSCEICGAIFTQKGNLLRHIKL
Consider B9, for which the “log2 fold change of degron read counts” value runs as follows: under setting [1], 2.19; under setting [2], 1.4; under setting [3], 1.65; (compound: thalidomide) 0.91.

B10: 46F_47D_49E_50I_52G_53A_54I_55F_67L_, Q9UKT9 (peptide)
chain: FDCEICGAIFTQKGNLLRHIKL
With B10, the “log2 fold change of degron read counts” value under setting [1] is -0.448, the “log2 fold change of degron read counts” value under setting [2] was -0.893, the “log2 fold change of degron read counts” value under setting [3] is -0.134 and the “log2 fold change of degron read counts” value (compound: thalidomide) was -0.014.

B11: 46F_47A_49E_50I_52G_53A_54I_55F_67L_, Q9UKT9 (peptide)
chain: FACEICGAIFTQKGNLLRHIKL
On to B11, for which the “log2 fold change of degron read counts” value was 3.52 under setting [1], 1.96 under setting [2], 0.532 under setting [3] and 0.207 (compound: thalidomide).

B12: 46F_47H_49E_50I_52G_53A_54I_55F_67L_, Q9UKT9 (peptide)
chain: FHCEICGAIFTQKGNLLRHIKL
Turning to B12, the “log2 fold change of degron read counts” value runs as follows: under setting [1], 1.06; under setting [2], 0.746; under setting [3], 0.49; (compound: thalidomide) -0.388.

B13: 46F_47E_49E_50I_52G_53A_54I_55F_67L_, Q9UKT9 (peptide)
chain: FECEICGAIFTQKGNLLRHIKL
Turning to B13, the “log2 fold change of degron read counts” value reads like this: under setting [1], -1.24; under setting [2], -1.08; under setting [3], 1.05; (compound: thalidomide) 2.4.

B14: 46F_47S_49N_50Q_52G_53R_54C_55F_67L_, Q9UKT9 (peptide)
chain: FSCNQCGRCFTQKGNLLRHIKL
Regarding B14, the “log2 fold change of degron read counts” value by setting is: under setting [1], -2.78; under setting [2], -2.88; under setting [3], -2.83; (compound: thalidomide) -2.73.

B15: 46F_47N_49P_50Q_52G_53A_54D_55F_67L_, Q9UKT9 (peptide)
chain: FNCPQCGADFTQKGNLLRHIKL
For the sequence B15, the “log2 fold change of degron read counts” value by setting is: under setting [1], -3.44; under setting [2], -3.57; under setting [3], -2.75; (compound: thalidomide) -3.69.

B16: 46F_47F_49N_50I_52G_53A_54E_55F_67L_, Q9UKT9 (peptide)
chain: FFCNICGAEFTQKGNLLRHIKL
B16: the “log2 fold change of degron read counts” value reads like this: under setting [1], 1.77; under setting [2], 1.94; under setting [3], 0.373; (compound: thalidomide) -0.454.

B17: 46F_47S_49P_50I_52G_53H_54Q_55F_67L_, Q9UKT9 (peptide)
chain: FSCPICGHQFTQKGNLLRHIKL
Take B17: the “log2 fold change of degron read counts” value reads like this: under setting [1], -2.3; under setting [2], -3.17; under setting [3], -1.53; (compound: thalidomide) -1.82.

B18: 46F_47S_49N_50Q_52G_53R_54D_55F_67L_, Q9UKT9 (peptide)
chain: FSCNQCGRDFTQKGNLLRHIKL
On to B18, for which the “log2 fold change of degron read counts” value under setting [1] is -3.12, the “log2 fold change of degron read counts” value under setting [2] is -4.04, the “log2 fold change of degron read counts” value under setting [3] was -2.59 and the “log2 fold change of degron read counts” value (compound: thalidomide) is -2.97.
